According to PubChem BioAssay AID651871 (Sanford-Burnham Center for Chemical Genomics, 2012):
“And” between values parts separate entries of the source, which are not always exact repeats. Identical values can stand only once.

tested on: HL-1; experiment: cardiomyocyte survival under oxidative or metabolic stress – cell-based, panel, H9c2 and HL-1, ATP luminescence, set 2, SAR follow-up (AID 651871); conditions: H9c2/HL-1 cardiomyocytes, 2-deoxyglucose stress, with 2-deoxyglucose, run 2, at 79 µM (top of the series);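 note: cells exposed to stressor for 2 h before ATP readout; reference of the scale not given here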

Compound	activity (protection/inhibition)
COc1ccc2c(c1OC)C(=O)N1c3ccccc3C(=O)N(Cc3cccc(Cl)c3Cl)C21 (stereo not drawn)	27.7% and -9.62%
COc1ccc2nc(-c3cc(OC)c(OC)c(OC)c3)cc(C(=O)NCC(=O)Nc3ccc(C(C)=O)cc3)c2c1	54.8%
CCOC(=O)c1cccc(NC(=O)CNC(=O)c2cc(-c3cc(OC)c(OC)c(OC)c3)nc3ccccc23)c1	75.9%
